Results filed as inconclusive are left out. The source made the active and inactive calls. Calls follow the shape of the dose curve; as a rule, active = well fitted inhibition curve with a large enough effect; inconclusive = small, poorly fitted or top-dose-only effect; inactive = flat fitted curve, though single readings scatter.
% is scaled to controls: 0 for no effect and ±100 for the full control effect; potency is read from the fitted curve at half-maximal effect.

A short description of the assay: P-glycoprotein substrates identified in KB-8-5-11 adenocarcinoma cell line, qHTS therapeutic library screen (AID 1346987). Also: nearly all actives have a fitted effect of over 65% in size. The note with it: KB-8-5-11 (P-gp overexpressing) viability, CellTiter-Glo, 72 h; series mostly up to 44.5 µM; activity change, negative = cytotoxicity: at the top concentration. Summed up:
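Human cervical adenocarcinoma KB-8-5-11 cells, selected in colchicine to over-express P-gp and assayed without it, were exposed for 72 h to titrated compounds. An ATP-based luminescent viability signal gave AC50.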
Background: In qHTS, concentration-response curves come from the screen itself.
For `CCOC(=O)Cc1cccc(-c2cc(CCCCCCc3ccc(O[C@H]4O[C@H](COC(C)=O)[C@@H](OC(C)=O)[C@H](OC(C)=O)[C@@H]4OC(C)=O)c(-c4cccc(CC(=O)OCC)c4)c3)ccc2O[C@H]2O[C@H](COC(C)=O)[C@@H](OC(C)=O)[C@H](OC(C)=O)[C@@H]2OC(C)=O)c1`, the “activity change, negative = cytotoxicity” value is 1.83% (inactive).
Same read-out and setting: next, `COc1ccc([C@H]2Cc3cccc(O)c3C(=O)O2)cc1OC`: -10.2% (inactive).
For `CCCCCCCCn1cc(CN(CC)CC)c2cc(-c3cnc(N)nc3)ccc21`, the Potency was 18.4 µM (active).
In the case of `O=C(NCCO)c1cccc(-c2cc(Nc3ccc(OC(F)(F)F)cc3)ncn2)c1`, the “activity change, negative = cytotoxicity” value is -23.1% (inactive).
Same read-out and setting: then `CCCCC1CCC(c2nc(-c3ccncc3)no2)CC1` (centres undefined), with -24% (inactive).
Turning to `COc1ccccc1OCCNCC(O)CCOc1cccc2[nH]c3ccccc3c12` (centres undefined), the Potency is 18.4 µM (active).
On to `C/C=C\NC(=O)C1NC(=O)C(CC(N)=O)NC(=O)C(NC(=O)C(=O)C(C)CC)Cc2ccc(O)c(c2)-c2cccc3c2NC(=O)C3(O)C1O` (centres undefined), for which the “outcome” value is “inactive [at 17.3 µM]”.
For `CCOc1ccc(CCNC(=O)c2cc3sc(Cl)cc3n2C)cc1OCC`, the “activity change, negative = cytotoxicity” value is -20.2% (inactive).
The same measure, in the same setting: next, `CCC/C=C/c1cc2c(C=O)c(O)c(CC=C(C)C)cc2o1`: -14% (inactive); `Cc1cc2c(c(=O)o1)C=C1CC[C@H]([C@H](C)Cn3cnc(=N)c4[nH]cnc43)C[C@@H]1O2`: -16.4% (inactive).
In the case of `COC(=O)CC1OC(C)C2=C(O)c3c(O)cccc3C(=O)C23OC13` (centres undefined), the Potency was 10.1 µM (active).
On to `CCn1c(-c2nonc2N)nc2c(C#CCO)ncc(OCCCN)c21`, for which the outcome was inactive.
Consider `c1ccc(-c2ccc(CNc3nc(-c4ccccn4)nnc3-c3ccccc3)cc2)cc1`, for which the Potency is 4.61 µM (active).
As to `CCC(c1ccccc1)c1noc(CCN(CC)CC)n1` (centres undefined), the “activity change, negative = cytotoxicity” value is 4.3% (inactive).
Same read-out and setting: then `CCOC(=O)N1CCC(N2CCC[C@@H](NC(=O)c3ccccc3C)C2)CC1`, with -6.31% (inactive).
With `NCCCC[C@H](NC(=O)[C@@H]1CCCN1C(=O)[C@@H]1CSSC[C@H](N)C(=O)N[C@@H](Cc2ccc(O)cc2)C(=O)N[C@@H](Cc2ccccc2)C(=O)N[C@@H](CCC(N)=O)C(=O)N[C@@H](CC(N)=O)C(=O)N1)C(=O)NCC(N)=O`, the Potency result was “inactive”.
Turning to `CCCCCCCCCCCCCCCC(=O)O[C@@H]1CC(C)=C(/C=C/C(C)=C/C=C/C(C)=C/C=C/C=C(C)/C=C/C=C(C)/C=C/C2=C(C)C[C@@H](OC(=O)CCCCCCCCCCCCCCC)CC2(C)C)C(C)(C)C1`, the “activity change, negative = cytotoxicity” value is 2.82% (inactive).
The same measure, in the same setting: then `C/C=C/C=C/C=C/C(=O)O[C@@H]1C=C(CO)C(O)(C(=O)OC)[C@@]2(C)CCCC(C)(C)C12` (some centres undefined), with 4.04% [at 17.3 µM] (inactive); and `O=P(O)(O)OC(CO)CO`, with 9.05% (inactive).
The same measure, in the same setting: then `C=C(C(=O)OC)[C@@H]1CC=C2C=CC(=O)[C@H](C)[C@@]2(C)C1`, with -19.9% (inactive).
On to `CN(c1ccc(NC(=O)Nc2ccccc2)cc1)S(=O)(=O)c1cnn(-c2ccc(F)cc2)c1`, for which the Potency was 11.6 µM (active).
The same measure, in the same setting: next, `C[C@@H]1O[C@@H](O[C@H]2[C@H](OC(=O)[C@]34CCC(C)(C)C[C@H]3C3=CCC5[C@@]6(C)C[C@H](O)[C@H](O[C@@H]7O[C@H](CO)[C@@H](O)[C@H](O)[C@H]7O)[C@](CO)(C(=O)O)C6CC[C@@]5(C)[C@]3(C)C[C@H]4O)OC[C@H](O)[C@@H]2O)[C@H](O)[C@H](O)[C@H]1O[C@@H]1OC[C@@H](O)[C@H](O[C@@H]2OC[C@](O)(CO)[C@H]2O)[C@H]1O` (some centres undefined): 2.45 µM (active); `CC(O)(C(=O)C1CC1(CO)COC1OC(CO)C(O)C(O)C1O)C1C(O)CC2C3CC=C4CC(O)CC(O)C4(C)C3C(O)CC21C` (centres undefined): 0.611 µM (active).
For `COc1ccc(NC(=O)c2ccc(-c3ccc(C(=N)N)cc3C)cc2)cc1N1CCN(C)CC1`, the “activity change, negative = cytotoxicity” value is -1.41% (inactive).
Same read-out and setting: then `COc1cc(NC(=O)c2cc(C3CC3)on2)c(OC)cc1Cl`, with -4.84% (inactive); and `C=C1CC[C@@H]2[C@](C)(CO)[C@H](O)CC[C@@]2(C)[C@@H]1CC(=O)C1=CCOC1=O`, with -9.69% (inactive); and `C=Cc1ccccc1`, with 6.72% (inactive).
On the same count and under the same terms, next, `C/C=C/C=C/C(=O)O[C@@H]1C=C2COC(=O)[C@]2(O)[C@@]2(C)CCCC(C)(C)[C@H]12`: 8% (inactive).
As to `CCCCCCCCC(=O)N[C@H](CN1CCCC1)[C@H](O)c1ccc2c(c1)OCCO2`, the Potency was 16.4 µM (active).
On the same count and under the same terms, next, `COCCNCc1ccc(-c2cc3nccc(Oc4ccc(NC(=O)C5(C(=O)Nc6ccc(F)cc6)CC5)cc4F)c3s2)nc1`: 4.61 µM (active).
For `COc1ccc(S(=O)(=O)n2cnc3cc(C)c(C)cc32)cc1`, the “activity change, negative = cytotoxicity” value was -19.4% (inactive).
With `COc1cc2nc(N3CCN(C(=O)c4ccco4)C4CCCCC43)nc(N)c2cc1OC` (centres undefined), the Potency was 14.6 µM (active).
Take `CNc1cc2[nH]c(=O)n(-c3ccc(NC(=O)NS(=O)(=O)c4ccc(Cl)s4)cc3)c(=O)c2cc1F`: the “activity change, negative = cytotoxicity” value was 4.6% (inactive).
Take `O=C(NO)c1ccc(CC(=O)N(CCO)c2ccccc2)cc1`: the compound was called inactive.
On to `CC1OC(OC2C(O)COC(O[C@@H]3[C@@H](O)[C@@H](O)[C@H](OC4C(OC(=O)[C@]56CCC(C)(C)CC5C5=CCC7[C@@]8(C)C[C@H](O)[C@H](OC9OC(CO)C(O)C(O)C9O)[C@@](C)(CO)C8[C@H](O)C[C@@]7(C)[C@]5(C)CC6)OCC(O)C4O)O[C@H]3C)C2O)C(O)C(O)C1O` (some centres undefined), for which the activity change, negative = cytotoxicity is -5.97% [at 9.29 µM] (inactive).
As to `O=C(NC1(c2ccccc2)CC1)c1c(CN2CCC(N3CCCCC3)CC2)c(-c2cccc(C(F)(F)F)c2)nc2cc(Br)ccc12`, the Potency is 23.1 µM (active).
Regarding `OC1CCC(Nc2nc(-c3ccccc3)nc3[nH]ccc23)CC1` (centres undefined), the “activity change, negative = cytotoxicity” value was -10.1% (inactive).
For `C=C1CCCC2(C)CCC(C(C)(C)OC3OC(C)C(O)C(O)C3OC(=O)/C(C)=C\C)CC12` (centres undefined), the “activity change, negative = cytotoxicity” value was -27.1% [at 17.3 µM] (inactive).
The same measure, in the same setting: then `C=C(NC(=O)C(=C)NC(=O)c1csc(C2=NC3c4csc(n4)C4NC(=O)c5csc(n5)C(C(C)(O)C(C)O)NC(=O)C5CSC(=N5)/C(=C/C)NC(=O)C(C(C)O)NC(=O)c5csc(n5)C3(CC2)NC(=O)C(C)NC(=O)C(=C)NC(=O)C(C)NC(=O)C(C(C)CC)NC2C=Cc3c(C(C)O)cc(nc3C2O)C(=O)OC4C)n1)C(N)=O` (centres undefined), with -3.39% (inactive).

Source of the values: PubChem BioAssay (NCATS).
